Assay results published in PubChem BioAssay (NCATS).
Inconclusive results are not listed. Calls of active or inactive are those of the source. Calls follow the shape of the dose curve; as a rule, active = well fitted inhibition curve with a large enough effect; inconclusive = small, poorly fitted or top-dose-only effect; inactive = flat fitted curve, though single readings scatter.

Assays:
Assay in all cases: qHTS profiling for inhibitors of Plasmodium falciparum proliferation (AID 504749); also: nearly all actives have a fitted effect of over 60% in size
Details in all cases: P. falciparum in erythrocytes, SYBR Green DNA, 72 h; series mostly up to 28.7 µM
CP268 = test system: CP268
Outline: (§1)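 P. falciparum-infected erythrocytes (0.3% parasitemia, 2.5% hematocrit final) were exposed to compounds for 72 h at 37 C in 5% CO2, then lysed with SYBR Green buffer overnight at room temperature; parasite DNA fluorescence was normalized to artemisinin and DMSO controls.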

CP269 = test system: CP269
Outline: as §1

CP286 = test system: CP286
Outline: as §1

CP291 = test system: CP291
Outline: as §1

CP297 = test system: CP297
Outline: as §1

CP305 = test system: CP305
Outline: as §1

CP315 = test system: CP315
Outline: as §1

CP325 = test system: CP325
Outline: as §1

CP329 = test system: CP329
Outline: as §1

CP335 = test system: CP335
Outline: as §1

DFO2036 = test system: DFO2036
Outline: as §1

DIV14 = test system: DIV14
Outline: as §1

DIV17 = test system: DIV17
Outline: as §1

DIV30 = test system: DIV30
Outline: as §1

Dd2 = test system: Dd2
Outline: as §1

ECU = test system: ECU
Outline: as §1

FAB9 = test system: FAB9
Outline: as §1

GB4 = test system: GB4
Outline: as §1

HB3 = test system: HB3
Outline: as §1

ICS = test system: ICS
Outline: as §1

Measured: Potency

Oc1cn2c(n1)Nc1ccc(Cl)c(Cl)c1C2
inactive: CP268 | CP269 | CP286 | CP291 | CP297 | CP305 | CP315 | CP325 | CP329 | CP335 | DFO2036 | DIV14 | DIV17 | DIV30 | Dd2 | ECU | FAB9 | GB4 | HB3

C[C@H]1O[C@@H](n2cc(F)c(=O)[nH]c2=O)[C@H](O)[C@@H]1O
inactive: CP268 | CP269 | CP286 | CP291 | CP297 | CP305 | CP315 | CP325 | CP329 | CP335 | DFO2036 | DIV14 | DIV17 | DIV30 | Dd2 | ECU | FAB9 | GB4 | HB3

CCCCC(CC)COC(=O)c1ccccc1O (stereo not drawn)
inactive: CP268 | CP269 | CP286 | CP291 | CP297 | CP305 | CP315 | CP325 | CP329 | CP335 | DFO2036 | DIV14 | DIV17 | DIV30 | Dd2 | ECU | FAB9 | GB4 | HB3 | ICS

O=c1cc(CO)occ1O
inactive: CP268 | CP269 | CP286 | CP291 | CP297 | CP305 | CP315 | CP325 | CP329 | CP335 | DFO2036 | DIV14 | DIV17 | DIV30 | Dd2 | ECU | FAB9 | GB4 | HB3 | ICS

NC(=O)NNc1ccccc1
inactive: CP268 | CP269 | CP286 | CP291 | CP297 | CP305 | CP315 | CP325 | CP329 | CP335 | DFO2036 | DIV14 | DIV17 | DIV30 | Dd2 | ECU | FAB9 | GB4 | HB3 | ICS

CC1(C)OC(=O)NC1=O
inactive: CP268 | CP269 | CP286 | CP291 | CP297 | CP305 | CP315 | CP325 | CP329 | CP335 | DFO2036 | DIV14 | DIV17 | DIV30 | Dd2 | ECU | FAB9 | GB4 | HB3 | ICS

CCOC(=O)[C@H](CCc1ccccc1)N[C@@H](C)C(=O)N1C(=O)N(C)C[C@H]1C(=O)O
inactive: CP268 | CP269 | CP286 | CP291 | CP297 | CP305 | CP315 | CP325 | CP329 | CP335 | DFO2036 | DIV14 | DIV17 | DIV30 | Dd2 | ECU | FAB9 | GB4 | HB3 | ICS

Nc1ccc(S(=O)(=O)NC(=O)c2ccccc2)cc1
inactive: CP268 | CP269 | CP286 | CP291 | CP297 | CP305 | CP315 | CP325 | CP329 | CP335 | DFO2036 | DIV14 | DIV17 | DIV30 | Dd2 | ECU | FAB9 | GB4 | HB3 | ICS

O=C1NS(=O)(=O)c2ccccc21
inactive: CP268 | CP269 | CP286 | CP291 | CP297 | CP305 | CP315 | CP325 | CP329 | CP335 | DFO2036 | DIV14 | DIV17 | DIV30 | Dd2 | ECU | FAB9 | GB4 | HB3 | ICS

COc1cc2[nH]c(=O)[nH]c(=O)c2cc1OC
inactive: CP268 | CP269 | CP286 | CP291 | CP297 | CP305 | CP315 | CP325 | CP329 | CP335 | DFO2036 | DIV14 | DIV17 | DIV30 | Dd2 | ECU | FAB9 | GB4 | HB3 | ICS

O=C1OC(OC(=O)c2cccnc2Nc2cccc(C(F)(F)F)c2)c2ccccc21 (stereo not drawn)
inactive: CP268 | CP269 | CP286 | CP291 | CP297 | CP305 | CP315 | CP325 | CP329 | CP335 | DFO2036 | DIV14 | DIV17 | DIV30 | Dd2 | ECU | FAB9 | GB4 | HB3 | ICS

C[C@](N)(Cc1ccc(O)cc1)C(=O)O
inactive: CP268 | CP269 | CP286 | CP291 | CP297 | CP305 | CP315 | CP325 | CP329 | CP335 | DFO2036 | DIV14 | DIV17 | DIV30 | Dd2 | ECU | FAB9 | GB4 | HB3 | ICS

CCC(=O)Nc1ccc(O)cc1
inactive: CP268 | CP269 | CP286 | CP291 | CP297 | CP305 | CP315 | CP325 | CP329 | CP335 | DFO2036 | DIV14 | DIV17 | DIV30 | Dd2 | ECU | FAB9 | GB4 | HB3 | ICS

CCCCN(CCCC)CCCOC(=O)c1ccc(N)cc1
inactive: CP268 | CP269 | CP286 | CP291 | CP297 | CP305 | CP315 | CP325 | CP329 | CP335 | DFO2036 | DIV14 | DIV17 | DIV30 | Dd2 | ECU | FAB9 | GB4 | HB3 | ICS

CCC(=O)c1ccc(O)cc1
inactive: CP268 | CP269 | CP286 | CP291 | CP297 | CP305 | CP315 | CP325 | CP329 | CP335 | DFO2036 | DIV14 | DIV17 | DIV30 | Dd2 | ECU | FAB9 | GB4 | HB3 | ICS
